Assay outcomes as filed in PubChem BioAssay.
ADAM17 inh – ADAM17 inhibitors, primary screen, biochemical, QFRET; Disintegrin and metalloproteinase domain-containing protein 17 (Homo sapiens), P78536; recombinant ADAM17, EDANS/DABCYL FRET peptide cleavage; inhibition, % at 6.95 µM; actives 0.83% (n = 370,000); AID 720648, 2013;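 active = inhibition above the mean of compounds lying between control limits plus 3 SD, set per campaign, cut at about 8.5% in these data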
ADAM10 inh – human ADAM10 inhibitors, primary screen, biochemical, QFRET, HTS; AID 720582, 2013; actives 0.62% (n = 370,000); recombinant ADAM10, EDANS/DABCYL FRET peptide cleavage, 3 h; Disintegrin and metalloproteinase domain-containing protein 10 (Homo sapiens), O14672; inhibition, % at 7 µM;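 active = inhibition above a per-campaign cutoff equal to the mean of compounds falling between control-based bounds plus 3 SD, cut at about 20% in these data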
FGF22 binding – binders of human FGF22 protein, primary screen, FGF22 synaptogenesis inhibitor project, biophysical, thermal shift, single point | AID 651658, 2012 | actives 1.5% (n = 340,000) | recombinant FGF22 thermal shift, SYPRO orange fluorescence; percent of sucrose octasulfate shift, DMSO zero | Fibroblast growth factor 22 (Homo sapiens), Q9HCT0 | activity (Tm shift, normalised), % at 9.99 µM;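 active = mean Tm shift, scaled 0 neutral to 100 positive control, at about 1.3% or above, every replicate too, limit read from the data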
Target sequence (Q9HCT0 whole entry, looked up): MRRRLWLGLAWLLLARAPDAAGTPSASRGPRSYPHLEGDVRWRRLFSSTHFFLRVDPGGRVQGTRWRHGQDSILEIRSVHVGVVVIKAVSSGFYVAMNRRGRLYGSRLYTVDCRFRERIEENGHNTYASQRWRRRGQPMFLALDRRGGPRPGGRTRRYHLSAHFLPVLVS
rRNA inh HTS – reduced GFP signal of wild-type E. coli, primary screen, bacterial rRNA inhibitor project, GFP/RFP fluorescence, OD600, single point; GFP signal change (wild-type ribosome), % (no concentration beside the values); E. coli WT GFP vs humanized-ribosome RFP mutants, 24 h; active compounds read low; DMSO median 0, no signal -100; actives 1.6% (n = 350,000);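 active = significant combined selectivity score with lowered wild-type GFP, culture density cut under 30%, mutant RFP and density less affected; inactive = any of these conditions unmet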
KLK7 zymogen act – proKLK7 zymogen activators, primary screen, biochemical, fluorescence intensity; Kallikrein-7 (Homo sapiens), P49862; purified proKLK7, EDANS-DABCYL substrate fluorescence; 100% is mature enzyme control, 0% vehicle; activation, % at 7 µM; actives 0.9% (n = 370,000); AID 652039, 2013;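 active = activation above the mean of all tested compounds plus 3 SD, computed per campaign excluding outliers beyond control limits, cut at about 13% in these data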
Target sequence (P49862 whole entry, looked up): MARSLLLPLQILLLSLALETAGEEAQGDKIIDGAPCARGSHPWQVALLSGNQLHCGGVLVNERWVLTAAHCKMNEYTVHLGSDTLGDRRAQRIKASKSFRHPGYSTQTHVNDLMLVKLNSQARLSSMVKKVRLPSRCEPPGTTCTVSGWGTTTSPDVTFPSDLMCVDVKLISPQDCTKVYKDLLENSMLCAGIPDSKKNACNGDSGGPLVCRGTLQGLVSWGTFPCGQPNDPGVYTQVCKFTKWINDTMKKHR
ADAM10 counter – ADAM10 inhibitors, counter-screen for ADAM17 exosite inhibitor project, biochemical, FRET, human ADAM10; inhibition, % at 6.95 µM; AID 743256, 2014; recombinant ADAM10, EDANS/DABCYL FRET peptide cleavage, 3 h; shares compounds with ADAM17 inh; actives 47% (n = 2,900);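 active = mean inhibition over the triplicate runs exceeds the activity threshold set in the earlier primary screen, cut at about 20% in these data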
ADAM17 confirm – ADAM17 inhibitors, hit retest, confirmation, biochemical, QFRET peptide cleavage | inhibition, % at 6.95 µM | shares compounds with ADAM17 inh | actives 65% (n = 2,900) | recombinant ADAM17, EDANS/DABCYL QFRET peptide cleavage | AID 743257, 2014;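 active = mean inhibition across replicates above the hit cutoff set in the primary screen, cut at about 8.5% in these data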
Hits are given with their value. The list is not random: actives were taken first. Their share in the collection is about 3.8%.

`Cc1ccccc1S(=O)(=O)N1CC(=O)N2[C@H](C1)[C@@H](c1ccc(C#CCC(C)C)cc1)[C@@H]2CO` gave rRNA inh HTS inactive.
CCOc1cc(NC(=S)NCCCN2CCOCC2)c(OCC)cc1NC(=O)c1cccc(C)c1 was read as ADAM17 inh inactive, ADAM10 inh inactive, FGF22 binding inactive, rRNA inh HTS inactive and KLK7 zymogen act inactive.
For O=C(C[C@@H]1CC[C@H]2[C@@H](COC[C@H](O)CN2Cc2ccccc2F)O1)NC1CCC1 the results were FGF22 binding inactive and rRNA inh HTS inactive.
`Cc1ccc(-c2nnn(CCC(=O)N3CCCCC3C)n2)cc1` (centres undefined) gave ADAM17 inh 9.5, ADAM10 inh inactive, rRNA inh HTS inactive, KLK7 zymogen act inactive, ADAM10 counter inactive and ADAM17 confirm inactive.
For C[C@H]1CN([C@@H](C)CO)C(=O)c2ccccc2-c2ccccc2CO[C@@H]1CN(C)C(=O)Nc1ccc2c(c1)OCO2 the results were rRNA inh HTS inactive.
Screening CC(C)(C)OC(=O)CNC(=O)c1[nH]cnc1C(=O)Nc1ccc(CNC(=O)OC(C)(C)C)cc1 returned ADAM17 inh 12, ADAM10 inh inactive, FGF22 binding inactive, rRNA inh HTS inactive, KLK7 zymogen act inactive, ADAM10 counter 30 and ADAM17 confirm 16.
CO[C@@H]1CN(C)C(=O)c2ccc(NC(=O)Nc3cccc(F)c3)cc2OC[C@@H](C)N(C(C)=O)C[C@H]1C was read as FGF22 binding inactive and rRNA inh HTS inactive.
CC(=O)Nc1ccc2c(c1)C(=O)N(C)C[C@@H](C)[C@@H](CN(C)C(C)=O)O2 was read as rRNA inh HTS inactive.
Screening COC(=O)[C@H](C(C)C)N(CCc1cn(Cc2ccc(C)cc2)nn1)S(=O)(=O)c1ccccc1Br returned ADAM17 inh 11, ADAM10 inh inactive, KLK7 zymogen act inactive, ADAM10 counter 24 and ADAM17 confirm 17.
Screening NNc1nnc2c3cc(F)ccc3n(CCc3ccccc3)c2n1 returned ADAM17 inh 12, ADAM10 inh inactive, FGF22 binding inactive, rRNA inh HTS inactive, KLK7 zymogen act inactive, ADAM10 counter inactive and ADAM17 confirm inactive.
CC1CCCN(S(=O)(=O)c2ccc(NC(=O)Cn3nnc(-c4ccccc4F)n3)cc2)C1 (centres undefined) was read as ADAM17 inh 10, ADAM10 inh inactive, FGF22 binding inactive, rRNA inh HTS inactive, KLK7 zymogen act inactive, ADAM10 counter inactive and ADAM17 confirm 11.
O=C(COc1ccccc1Br)NCCc1nc2ccccc2[nH]1 was read as ADAM17 inh 8.9, ADAM10 inh inactive, KLK7 zymogen act inactive, ADAM10 counter inactive and ADAM17 confirm inactive.
Screening CC(C)(C)OC(=O)NCc1ccc(NC(=O)c2nc[nH]c2C(=O)N[C@@H](Cc2ccccc2)C(=O)OC(C)(C)C)cc1 returned ADAM17 inh 8.9, ADAM10 inh inactive, KLK7 zymogen act inactive, ADAM10 counter 46 and ADAM17 confirm 23.
For C[C@@H]1CCCCO[C@H](CN(C)S(=O)(=O)c2cccs2)[C@H](C)CN([C@@H](C)CO)C(=O)c2cc(NC(=O)NC3CCCCC3)ccc2O1 the results were ADAM17 inh 11.3, ADAM10 inh inactive, FGF22 binding inactive, rRNA inh HTS inactive, KLK7 zymogen act inactive, ADAM10 counter 28.1 and ADAM17 confirm 15.7.
Screening COc1ccc(NC(=O)N(C)C[C@H]2Oc3c(NS(=O)(=O)c4cccs4)cccc3C(=O)N([C@@H](C)CO)C[C@H]2C)cc1 returned FGF22 binding inactive and rRNA inh HTS inactive.
Screening CCc1c(C)nc(SCC(=O)N2CCN(c3ccccc3OC)CC2)[nH]c1=O returned ADAM17 inh inactive, ADAM10 inh inactive, FGF22 binding inactive, rRNA inh HTS inactive and KLK7 zymogen act inactive.
`Cc1ccc(-c2c[n+](CC(=O)c3ccc(Br)cc3)c3n2CCCCC3)cc1` gave ADAM17 inh inactive, ADAM10 inh inactive, FGF22 binding inactive, rRNA inh HTS inactive and KLK7 zymogen act inactive.
Screening O=C(Nc1ccc2c(c1)OCO2)N[C@@H]1CC[C@@H](CCNC(=O)C2CCOCC2)O[C@H]1CO returned FGF22 binding inactive and rRNA inh HTS inactive.
`CC(=O)N(C)C[C@@H]1[C@@H](c2ccc(C3=CCCCC3)cc2)[C@@H](CO)N1CC1CC1` gave FGF22 binding inactive and rRNA inh HTS inactive.
For COc1ccc(S(=O)(=O)N(C)C[C@H]2Oc3ccc(NS(=O)(=O)c4ccccc4)cc3CC(=O)N([C@H](C)CO)C[C@@H]2C)cc1 the results were ADAM17 inh 13, ADAM10 inh inactive, FGF22 binding inactive, rRNA inh HTS inactive, KLK7 zymogen act inactive, ADAM10 counter inactive and ADAM17 confirm inactive.
For COC(=O)C[C@@H]1CC[C@H]2[C@H](COc3ccc(NC(=O)NC(C)C)cc3C(=O)N2C)O1 the results were FGF22 binding inactive and rRNA inh HTS inactive.
`Cc1ccc(C)c(S(=O)(=O)N(C)Cc2cccs2)c1` gave ADAM17 inh 8.8, ADAM10 inh inactive, FGF22 binding inactive, rRNA inh HTS inactive, KLK7 zymogen act inactive, ADAM10 counter 23.5 and ADAM17 confirm 12.3.
Screening CN(C)C(=O)c1ccc(-c2ccc3c(c2)[C@H]2[C@H](CCN2C(=O)C2CCOCC2)[C@@H](CO)N3C)cc1 returned rRNA inh HTS inactive.
`C[C@H](CO)N1C[C@H](C)[C@H](CN(C)C(=O)CN2CCOCC2)Oc2ncc(-c3cncnc3)cc2C1=O` gave rRNA inh HTS inactive.
`CC(C)=CCc1c(O)ccc2c1OC(c1ccc(O)c(O)c1)CC2=O` (centres undefined) gave ADAM17 inh inactive, ADAM10 inh inactive, FGF22 binding inactive, rRNA inh HTS inactive and KLK7 zymogen act inactive.
`COc1ccc(NS(=O)(=O)c2cc(OC)ccc2NC(=O)c2cc(C)oc2C)cc1` gave ADAM17 inh 8.8, ADAM10 inh inactive, KLK7 zymogen act inactive, ADAM10 counter inactive and ADAM17 confirm inactive.
